# High-throughput results: PubChem BioAssay, several laboratories
# E-sel TNF inh: blocks E-selectin expression induced by TNF alpha; HUVEC TNFa-induced E-selectin immunofluorescence, high content; inhibition, % at 2 µM; 120,000 tested, 0.71% active;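 active = inhibition above the batch mean plus 3 SD, and confirmed as a hit on visual image review, cut at about 43% in these data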;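 also: 0% = TNF-stimulated DMSO wells and 100% = unstimulated control wells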
# VCAM1 TNFa inh: reduces TNF alpha induced VCAM1 expression in HUVEC. inhibition, % at 2 µM. HUVEC TNFa-induced VCAM-1 immunofluorescence, high-content imaging. 95,000 tested, 0.48% active;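 active = inhibition above the batch mean plus 3 SD, with images confirmed as a hit by eye, cut at about 37% in these data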;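 also: 0% = TNF-stimulated DMSO wells and 100% = unstimulated control wells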
# HUVEC tox TNFa: HUVEC cytotoxicity counter-screen, TNF alpha stimulated; HUVEC TNFalpha-stimulated, Hoechst cell count, imaging; cell count reduction, % at 2 µM; 93,000 tested, 0.17% active;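 active = cell count reduction exceeding the screen mean by over 5 SD, scaled to untreated wells per plate, cut at about 78% in these data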;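 also: cells counted after 24 h of TNF alpha exposure following the 1 h pretreatment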
# cytoskel mod: modifiers of cytoskeleton assembly; HUVEC TNFa F-actin phalloidin imaging, high content; AID 836; inhibition, % at 2 µM; 91,000 tested, 0.18% active;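 active = inhibition above the batch mean plus 3 SD and confirmed as a hit by visual image inspection, cut at about 30% in these data, passing the limit was not always enough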
# Phagocytosis inh: blocks phagocytosis by macrophages; inhibition, % at 5 µM; J774A.1 macrophage IgG-bead phagocytosis, imaging; 110,000 tested, 0.07% active;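 active = inhibition above the mean of the plate negative controls plus 5 SD, cut at about 13% in these data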;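 also: phagocytic index as fraction of beads internalized from green versus red external bead signal; plate controls were DMSO negative control for no effect and cytochalasin-D positive control for full effect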
# SDO1 yeast rescue: sdo1-depleted yeast growth rescue | 140,000 tested, 0.21% active | z-score at 10 µM | S. cerevisiae sdo1-depleted JHY4D growth rescue, OD600 30 h; active compounds read high; pdr5 snq2 efflux-pump mutant strain | AID 817;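 active = z-score above 3 at both the 24 hr and the 30 hr optical density reads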;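 also: z-score against mean and SD of all compound wells on the same plate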
# An asterisk follows results filed as active; x = no result shown; [ ] = remark or other dose. A selection: hits, their analogues and other compounds. The true share with any hit is near 1.2%.
SMILES,E-sel TNF inh,VCAM1 TNFa inh,HUVEC tox TNFa,cytoskel mod,Phagocytosis inh,SDO1 yeast rescue
Nc1c(C(=O)NCc2ccc(Cl)cc2)sc2nc3c(c(C(F)(F)F)c12)CCC3,64.9*,-6.3,14.5,-34.8,-2.7,-0.85
CCCOc1ccc(/C(O)=C2/C(=O)C(=O)N(CCCn3ccnc3)C2c2ccco2)cc1 (centres undefined),100.0*,10.6,-11.5,-10.9,x,-0.04
COc1ccc(C(=O)c2ccc(N(C)C)cc2)c2ccccc12,-3.6,59.7*,53.9,27.1,x,-1.76
O=C(Nc1nccs1)c1cccc(N2C(=O)c3cccc4c([N+](=O)[O-])ccc(c34)C2=O)c1,-13.0,61.6*,-0.9,-5.8,0.5,-3.05
CCCCN1CC2=C(C1=O)C(c1ccc(O)cc1)NC(=O)N2C (centres undefined),7.6,x,x,x,x,x
Cc1ccc(C)c(NC(=S)NCCN(C2CCCCC2)C2CCCC2)c1,-0.6,x,x,x,x,x
COc1ccc(CNc2nc3nc(C)cc(C)n3n2)cc1,3.8,-4.9,-1.4,1.1,x,-0.2
CC(C)c1nnc(NC(=O)CCC(=O)N2CCN(C3CCCCC3)CC2)s1,20.9,35.9*,23.3,-2.6,0.1,0.09
O=S(=O)(/C=C/c1ccccc1)Oc1ccccc1,-1.4,13.5,-5.9,2.2,166.4*,-1.08
CN(C(=O)CSCC(=O)O)C1CCCCC1,x,x,x,x,-4.9,0.72
CCOC(=O)CC(=O)CSc1nc2ccc(OC)cc2cc1C,-2.4,x,x,x,x,x
CCOc1cc(/C=C2/C(=O)N(c3ccccc3)N=C2C)ccc1OC(=O)c1ccco1,57.4,44.2*,12.8,-11.9,x,1.04
O=C(/C=C/c1ccccc1)OCc1cnc(Cl)s1,-0.7,x,x,x,x,x
CC(=O)c1cccc(NS(=O)(=O)N(C)C)c1,-26.8,-2.0,4.9,-1.9,2.2,0.99
O=C(O)c1c[nH]c2ccc(S(=O)(=O)N3CCOCC3)cc12,x,55.4*,-7.6,23.9,2.3,1.34
Oc1ccccc1Nc1nc(NCC2CCCO2)c2ccccc2n1 (centres undefined),65.0*,-11.1,-20.3,6.2,1.2,-0.4
Cc1cc(C)c2nc(SCC(=O)NC(=O)c3cccn3C)cc(C)c2c1,-18.0,x,x,x,x,x
Cc1cc(C)c2c(N=NN3CCOCC3)[nH]nc2n1,x,x,x,x,-11.6,0.23
CC(=O)c1cccc(NS(=O)(=O)N2CCCCC2)c1,81.1*,19.9,9.0,1.0,-0.6,0.1
C/C(CCC(C)C)=N\NC(=S)Nc1cc(S(=O)(=O)N2CCOCC2)ccc1N1CCOCC1,-25.2,x,x,x,x,x
C=CCN(C(=O)CCC(=O)O)C1CC(=O)N(c2ccc(OC)cc2)C1=O (centres undefined),-4.2,19.0,-17.3,4.2,0.7,2.07
CCOc1cc(C(=O)Nc2cccc3ncccc23)cc(OCC)c1OCC,x,18.1,30.5,53.4*,-0.6,0.26
O=C(Nc1ccc(Br)cc1)c1ccco1,3.3,-3.3,9.3,0.2,-1.1,1.9
CCN(C(=O)COC(=O)c1cc(C)n(-c2ccc(F)cc2)c1C)C1CCS(=O)(=O)C1 (centres undefined),99.9*,2.9,4.5,-11.1,-0.7,-0.01
O=c1n(Cc2ccccc2F)c2ccccc2n1Cc1ccccc1F,-4.4,-13.5,-12.7,31.3*,x,-1.51
SMILES,E-sel TNF inh,VCAM1 TNFa inh,HUVEC tox TNFa,cytoskel mod,Phagocytosis inh,SDO1 yeast rescue
O=C(COC(=O)/C=C/c1ccc(F)cc1)Nc1ccccc1-c1ccccc1,x,x,x,x,-7.5,-0.68
CCN(CC)S(=O)(=O)c1cc(NC(=O)CSc2nccn2C)ccc1C,32.2,x,x,x,x,x
COc1cc(NC(=O)CN2C(=O)NC(C)(CC(C)C)C2=O)cc(OC)c1 (centres undefined),3.4,92.8*,-41.3,42.8,-0.6,1.02
Cc1cccc(CS(=O)(=O)c2nnc([C@H](Cc3ccccc3)NC(=O)OC(C)(C)C)o2)c1,11.6,58.0*,23.3,-1.5,0.1,-2.41
COc1ccc(N2C(=S)NC3N2C(=S)NC3(C)c2ccccc2)cc1 (centres undefined),34.3,x,x,x,x,x
Cn1nc(Oc2ncc(C(F)(F)F)cc2Cl)cc1C(F)(F)F,2.5,x,x,x,x,x
NCCN1CCN(CCN)CC1,5.1,94.4*,2.6,3.8,-1.2,0.86
Cn1c(N)c(C(=O)COC(=O)CN2C(=O)c3ccccc3C2=O)c(=O)n(C)c1=O,68.2*,x,x,x,-1.0,1.71
O=C(O)CCCNc1c(C(=O)Nc2ccc(Cl)cc2)cc([N+](=O)[O-])cc1[N+](=O)[O-],49.0,x,x,x,x,x
COc1ccc(-c2cn(-c3ccccc3)c3[n+]2CCS3)cc1,5.8,x,x,x,1.3,0.18
CC1(C)CC(CCC(=O)NC(=S)Nc2ccccc2Cl)C(=O)O1 (centres undefined),-23.4,x,x,x,x,x
CS(=O)(=O)N(Cc1ccc(C(=O)NCCSc2ccccn2)cc1)c1ccccc1,-1.2,x,x,x,-8.6,-0.12
C#CC(=O)N(c1cc(OC)ccc1OC)C(C(=O)NC1CCCC1)c1cccs1 (centres undefined),58.3*,35.0,15.4,8.7,72.6*,-1.45
CC1CN(C(=O)/C(C#N)=C2\N=C(NC(=O)c3ccccc3Cl)c3ccccc32)CC(C)O1 (centres undefined),92.7*,x,x,x,-7.7,0.63
COc1ccc(-n2c(C)cc(C(=O)COc3ccc(C)nc3[N+](=O)[O-])c2C)cc1,62.0*,x,x,x,-1.0,0.5
O=C(CCn1cnc2ccccc2c1=O)Nc1nc2c(s1)CCCC2,8.1,4.4,6.7,4.9,40.8*[artifact],0.04
CCN(CC)c1ccc(/C=C/c2nc3ccccc3s2)cc1,13.5,1.2,-15.4,-2.0,x,-1.04
COCCN(CC(=O)NC1CCCCC1)C(=O)/C=C/C(=O)c1ccc(OC)cc1O,89.3*,x,x,x,x,x
C=CCc1cccc(/C=N/NC(=O)CCCNc2ccc(C)cc2)c1O,68.7*,x,x,x,-10.3,-0.89
CCN(CC)c1ccc(N2C(=O)/C(=C\c3cccs3)SC2=S)cc1,11.8,11.8,-6.4,-7.0,x,0.67
CCOC(=O)CCNCc1ccc(F)cc1,5.0,x,x,x,x,x
O=Cc1cc2ccccc2nc1SCCCF,3.0,x,x,x,x,x
C=CCNC(=O)/C(=C/c1cccc([N+](=O)[O-])c1)NC(=O)c1ccco1,-60.3,x,x,x,x,x
Cc1ccccc1Cn1ccc(NC(=O)c2cnn3c2NC(c2ccccc2)CC3C(F)(F)F)n1 (centres undefined),75.2*,4.2,-34.4,16.5,-1.7,-1.72
Cc1cc(C)c2c(n1)sc1c(N3CCOCC3)ncnc12,-12.3,60.8*,11.3,-33.4,x,x
SMILES,E-sel TNF inh,VCAM1 TNFa inh,HUVEC tox TNFa,cytoskel mod,Phagocytosis inh,SDO1 yeast rescue
COC(=O)c1ccc(CN2C(=O)NC(CC(C)C)C2=O)cc1 (centres undefined),-0.2,x,x,x,x,x
COc1cc2c(cc1OC)CN(C(=S)NC(=O)c1ccccc1)CC2,-19.1,x,x,x,x,x
Cc1ccc(NC2OC(C(O)CO)C(O)C2O)cc1[N+](=O)[O-] (centres undefined),64.4*,-11.5,26.7,x,x,0.25
Cc1ccc(NC(=O)c2noc3c2CCc2ccccc2-3)cc1,5.7,9.8,-22.6,x,-0.6,0.86
CCOC(=O)c1cc2c(ccn2C)n1Cc1ccccc1C,37.7,6.1,-2.8,62.6*,0.2,-1.04
O=C(NCc1ccco1)c1cnn2c1NC(c1ccccc1)CC2C(F)(F)F (centres undefined),x,-21.8,-7.8,-17.6,0.8,-0.27
